uPA generation: inhibitors of cell surface uPA generation. cell surface uPA generation assay, qHTS. Potency, µM (top dose mostly 38.3 µM), for the others: at the highest dose activity change, negative = inhibition, hits mostly inhibitors. hit rate 0.31% among 330,000; active means well fitted inhibition curve with a large enough effect; inconclusive means small, poorly fitted or top-dose-only effect; inactive means no such curve, though single readings can be large or run the other way; tested in mouse RAW 264.7 cells; further: potency means the concentration at half of the fitted maximal effect; on the % scale 0 is the no-effect control and ±100 the full control effect; nearly all actives have a fitted effect of over 55% in size
D3 antag: D3 dopamine receptor (human) antagonism; P35462; D3R cells, DiscoveRx beta-arrestin luminescence, antagonist mode; stronger effect = lower value; max response, negative = inhibition, %; hit rate 2.5% among 360,000; AID 652054; in the data active means max response below about -50%; inconclusive means no clear call, values can overlap the other calls; further: on the % scale 0 is the no-effect control and ±100 the full control effect
Target sequence (P35462 whole entry, looked up): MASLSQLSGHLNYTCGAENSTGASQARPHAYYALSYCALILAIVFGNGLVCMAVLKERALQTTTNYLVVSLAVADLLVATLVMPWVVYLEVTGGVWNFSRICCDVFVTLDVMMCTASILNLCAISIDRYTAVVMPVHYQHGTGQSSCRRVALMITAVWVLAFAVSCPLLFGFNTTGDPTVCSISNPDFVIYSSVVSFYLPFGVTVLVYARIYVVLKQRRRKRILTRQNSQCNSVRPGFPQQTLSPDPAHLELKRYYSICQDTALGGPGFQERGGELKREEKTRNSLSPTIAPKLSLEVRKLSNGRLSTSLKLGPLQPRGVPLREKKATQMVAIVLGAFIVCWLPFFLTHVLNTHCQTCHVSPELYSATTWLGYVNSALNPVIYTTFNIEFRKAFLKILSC
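Cells plated overnight at 1500 cells/well, then exposed to library compounds with dopamine controls for 90 minutes at 37 degrees C. DiscoveRx reagent added for 30–60 minutes at room temperature; luminescence read, quantitative HTS format.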
RGS4 inh: blocks human RGS4-accelerated GTP hydrolysis; hit rate 0.039% among 390,000; Potency, µM (titrated, usually from 114 µM), inactives show at the highest dose activity change, negative = inhibition, most hits filed as inhibitors; Transcreener GDP fluorescence polarization, RGS4-accelerated GTP hydrolysis; P49798; active means well fitted inhibition curve with a large enough effect; inconclusive means small, poorly fitted or top-dose-only effect; inactive means no such curve, though single readings can be large or run the other way; further: potency means the concentration at half of the fitted maximal effect; on the % scale 0 is the no-effect control and ±100 the full control effect; nearly all actives have a fitted effect of over 75% in size
Target sequence (P49798 whole entry, looked up): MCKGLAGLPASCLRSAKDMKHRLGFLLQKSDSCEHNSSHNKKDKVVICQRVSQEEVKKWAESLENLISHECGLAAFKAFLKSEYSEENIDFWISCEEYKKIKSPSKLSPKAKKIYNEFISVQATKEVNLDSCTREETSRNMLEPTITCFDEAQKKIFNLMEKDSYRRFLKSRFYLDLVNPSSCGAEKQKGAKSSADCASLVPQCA
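MLSMR compounds (23 nl, pin-transferred) preincubated 10 min at room temperature with a 500nM (2x) first reagent, then RGS4 at 900nM (2x) plus Transcreener GDP mix added; fluorescence polarization (620/688 nm) read before and after 90 min at 30 °C.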
DRD3 agonist: activates the human D3 dopamine receptor; D3R DiscoveRx beta-arrestin cells, luminescence, 90 min; max activation, %; hit rate 0.58% among 410,000; in the data active means max activation above about 30%; further: 0% is about no effect
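Agonist mode: compounds and dopamine controls were applied to plated cells for 90 min at 37 degrees C after an overnight attachment at 1500 cells/well. Luminescent read-out followed 30 - 60 minutes at room temperature with DiscoveRx detection reagent.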
An asterisk follows results filed as active; [ ] = dose if it differs, or a comment. Shown are actives, neighbours in structure and some others; about 3.1% of the full set was active somewhere.

Screening CC(C)CC(=O)NC(NC(=S)Nc1sc2c(c1C#N)CCCC2)C(Cl)(Cl)Cl (configuration not stated) returned uPA generation 2.2%, D3 antag -83.2*, RGS4 inh inconclusive and DRD3 agonist -4.9.
For O=C(NCCCN1CCc2ccccc2C1)Nc1ccc(Br)cc1 the results were uPA generation 3.7%, D3 antag -55.0*, RGS4 inh -22.3%[56.9 µM] and DRD3 agonist -7.7.
Cc1ccccc1NC(=O)c1ccc(NS(=O)(=O)c2cc(C(C)(C)C)cc(C)c2C)cc1 was read as uPA generation -6.2%, D3 antag -57.0*, RGS4 inh -10.8% and DRD3 agonist -26.2.
`COc1cc(Nc2ncc3c(n2)CCN(Cc2cc(Br)cs2)C3)cc(OC)c1` gave RGS4 inh -9.4% and DRD3 agonist -3.8.
`O=C(c1ccc2c(c1)N(Cc1ccccc1F)C(=O)c1ccccc1S2=O)N1CCC(Cc2ccccc2)CC1` (configuration not stated) gave RGS4 inh 10.6% and DRD3 agonist -2.2.
For Cc1cc(SC#N)cc(C)c1NC(=O)CCl the results were uPA generation -11.6%, D3 antag -9.6, RGS4 inh -52.1% and DRD3 agonist -4.6.
CCCC(=O)O[C@]1(C(=O)COC(=O)CC)[C@@H](C)C[C@H]2[C@@H]3CCC4=CC(=O)C=C[C@]4(C)[C@@]3(F)[C@@H](O)C[C@@]21C was read as DRD3 agonist -7.4.
For CC[C@@H](C)[C@@H](C(=O)Nc1ccc(C)cc1)N1Cc2ccccc2C1=O the results were RGS4 inh -3.9% and DRD3 agonist 9.7.
`COC(=O)C(NC(=O)c1ccc(F)cc1)(Nc1ncc(S(=O)(=O)c2ccc([N+](=O)[O-])cc2)s1)C(F)(F)F` (configuration not stated) gave uPA generation 0.6%, D3 antag -14.5, RGS4 inh -2.2%[11.4 µM] and DRD3 agonist -4.2.
Screening CN(C)c1ccc(CNC(=O)c2ccc3nc(Cc4ccccc4)oc3c2)cc1 returned RGS4 inh 13.4% and DRD3 agonist -6.2.
Screening Cc1oc(-c2ccc(Cl)cc2)nc1CN1CCCC(C(=O)NCc2ccco2)C1 (configuration not stated) returned uPA generation -10.8%, D3 antag -73.5*, RGS4 inh -12.6% and DRD3 agonist -3.3.
COc1cc(OCc2ccccc2)c(OC)c(OCc2ccccc2)c1 was read as uPA generation 0.6%, D3 antag 28.2, RGS4 inh -8.8% and DRD3 agonist 39.8*.
For O=C(Nc1ccc(Cl)cc1)N(CCCN1CCOCC1)Cc1cccs1 the results were uPA generation -11.6%, D3 antag -10.4, RGS4 inh 22.2% and DRD3 agonist -10.7.
`Cc1ccc(NC(=O)CN2C(=O)c3cccnc3Sc3ccccc32)cc1C` gave RGS4 inh -17.7% and DRD3 agonist 3.0.
O=C(CNC(=O)c1ccccc1F)NNC(=O)c1ccccc1O was read as uPA generation 2.5%, D3 antag -59.5*, RGS4 inh 22.6% and DRD3 agonist -14.9.
O=C(O)COCCN1CCN(C(c2ccccc2)c2ccc(Cl)cc2)CC1 (configuration not stated) was read as uPA generation -1.0% and RGS4 inh 3.2%[56.9 µM].
`COc1cc2c(c(OC)c1OC)-c1c(cc3c(c1OC)OCO3)C[C@@H](C)[C@](C)(O)C2` gave DRD3 agonist 8.3.
`CC1CCCN(CCCNC(=O)c2coc3nc4ccccc4nc23)C1` (configuration not stated) gave uPA generation 1.3%, D3 antag 0.0, RGS4 inh -20.8% and DRD3 agonist -7.5.
Screening COc1ccc(-n2cnnc2SCc2cnc(-c3ccccc3)s2)cc1 returned uPA generation 3.4%, D3 antag -56.1*, RGS4 inh -8.0% and DRD3 agonist -4.7.
Screening COc1ccccc1OCCCCCCN1CCOCC1 returned uPA generation 13.1%, D3 antag -20.4, RGS4 inh 10.6% and DRD3 agonist -13.9.
`COc1cc2c(cc1CNC[C@H]1O[C@@H](n3cnc4c(N)ncnc43)[C@H](O)[C@@H]1O)OCO2` gave uPA generation 14.3%, D3 antag 7.0, RGS4 inh 3.9% and DRD3 agonist 38.9*.
`O=[N+]([O-])c1ccc(S(=O)(=O)NCC(c2ccco2)N2CCc3ccccc3C2)cc1` (configuration not stated) gave uPA generation 2.1%, D3 antag -57.1*, RGS4 inh -2.0% and DRD3 agonist -4.3.
Screening COc1ccc(N2CCN(c3ncnc4scc(-c5ccc(C)cc5)c34)CC2)cc1 returned uPA generation -1.6%, D3 antag 16.1, RGS4 inh -2.4% and DRD3 agonist 2.8.
For O=c1c2c3c(sc2n(Cc2ccc(F)cc2Cl)c(=O)n1-c1ccc(Cl)cc1)CCC3 the results were RGS4 inh -3.9% and DRD3 agonist -17.7.
Screening COc1ccc2noc3c2c1C(=O)c1ccccc1-3 returned uPA generation 10µM*, D3 antag 17.5, RGS4 inh -36.3% and DRD3 agonist -6.6.
For O=C(O)c1ccccc1N=Nc1ccc(O)cc1 the results were uPA generation 8.9%, D3 antag -71.0*, RGS4 inh -36.2% and DRD3 agonist -51.6.
Screening CCOC(=O)Cn1c(=O)n(-c2ccc(Cl)cc2)c2nc(-c3ccc(Cl)cc3)nc(C(N)=O)c21 returned RGS4 inh -9.9% and DRD3 agonist -7.9.
`CNC(=O)c1nnsc1S(=O)(=O)c1ccc(Cl)cc1` gave uPA generation -12.3%, D3 antag -110.0*, RGS4 inh inconclusive and DRD3 agonist -19.1.
`Cc1ccccc1C(=O)NCc1nnc(SCC(=O)N2c3ccccc3Sc3ccccc32)n1C` gave uPA generation -1.8%, D3 antag -63.8*, RGS4 inh -9.2% and DRD3 agonist -4.8.
For COc1cccc(C(C)(O)c2nc(-c3cccc4cccnc34)cs2)c1 (configuration not stated) the results were D3 antag -3.0 and DRD3 agonist -2.8.
Screening COc1cc2sc3cc(NCc4ccc(C)o4)ccc3c(=O)c2cc1OC returned uPA generation 12.6µM*, D3 antag 23.5, RGS4 inh -43.4% and DRD3 agonist 23.6.
Screening O=C(C1CCN(S(=O)(=O)c2cnc[nH]2)CC1)N1CCn2c1nc1ccccc12 returned uPA generation 5.5%, D3 antag -118.3*, RGS4 inh -4.4% and DRD3 agonist -35.8.
C=CS(=O)(=O)N(Cc1ccccc1Br)[C@H](CO)Cc1ccccc1 was read as uPA generation inconclusive, D3 antag 19.6, RGS4 inh -2.1% and DRD3 agonist 15.7.
For Cc1ccc(OCCCN2CCC(C(O)(c3ccccc3)c3ccccc3)CC2)cc1 the results were D3 antag -10.5 and DRD3 agonist -12.3.
Screening COc1ccc(CN2CCN(Cc3ccc(C)cc3)CC2)c(OC)c1 returned uPA generation -3.7%, D3 antag -50.4*, RGS4 inh -14.4% and DRD3 agonist -38.4.
Screening CCN(CC)CCn1c(=N)n(CC(O)COc2ccccc2C)c2ccccc21 (configuration not stated) returned RGS4 inh 15.2% and DRD3 agonist -10.3.
For c1ccc(-c2cc3c(N4CCOCC4)ncnc3s2)cc1 the results were uPA generation 4.6%, D3 antag 39.5, RGS4 inh 15.6% and DRD3 agonist 4.6.
